Assay results taken from PubChem BioAssay (Tox21).
Values joined by “and” are separate entries in the source; they are usually repeats but may differ in a detail not shown here. Equal values may be shown once. Values without a mark were called inactive. A call without a number means that no potency is given here. Active and inactive are the calls of the source. The call rests on the fitted dose curve.

Biological target: Acetylcholinesterase (Homo sapiens) (UniProt P22303)
Experiment: Acetylcholinesterase (AChE) small molecule antagonists: enzyme-based qHTS assay (AID 1347397); further: nearly all actives have a fitted effect of over 55% in size
Conditions: Potency: AChE enzyme activity inhibition; series mostly up to 115 µM; activity change, negative = inhibition: at the top concentration
Description: National Center for Advancing Translational Sciences [NCATS]
Division of Preclinical Innovation [DPI]
U.S. Environmental Protection Agency [EPA]
National Institutes of Environmental Health Sciences [NIEHS]
National Toxicology Program [NTP]
U.S. Food and Drug Administration [FDA]
Acetylcholinesterase (AChE) is the primary cholinesterase in the body that hydrolyzes a key neurotransmitter, acetylcholine. Inhibition of AChE activity can lead to neurotoxicity. The known inhibitors include organophosphorous pesticides (OP), chemical warfare agents, drugs, and various phytochemicals.
An enzyme-based assay with the recombinant human AChE and Amplite Colormetric acetylcholinesterase assay kit (AAT Bioquest, Sunnyvale, CA) was used to evaluate the chemicals in the Tox21 10K library that inhibit AChE activity. The assay uses 5, 5-dithiobis-(2-nitrobenzoic acid) (DTNB) to quantify the thiocholine produced from the hydrolysis of acetylthiocholine by AChE.
Tox21 Assay Protocol Summary:
For the enzyme-based AChE assay, recombinant human AChE (50 mU/mL) in 4 uL/well was dispensed into black, clear-bottom 1536-well plates using a Multidrop Combi dispenser (Thermo Scientific, MA). Then, 23 nL of compound or DMSO (vehicle control) was transferred into the assay plates by a Pintool Station (Wako Automation, CA). The plates were incubated for 30 min at room temperature, followed by the addition of 4 uL of colorimetric detection cocktail solution (DTNB, acetylthiocholine) into each well using a Flying Reagent Dispenser (Beckman Coulter, CA) and then 10 min incubation at room temperature.
Potency means the concentration at half of the fitted maximal effect.

Chain of Acetylcholinesterase (Homo sapiens) (P22303 whole entry, looked up): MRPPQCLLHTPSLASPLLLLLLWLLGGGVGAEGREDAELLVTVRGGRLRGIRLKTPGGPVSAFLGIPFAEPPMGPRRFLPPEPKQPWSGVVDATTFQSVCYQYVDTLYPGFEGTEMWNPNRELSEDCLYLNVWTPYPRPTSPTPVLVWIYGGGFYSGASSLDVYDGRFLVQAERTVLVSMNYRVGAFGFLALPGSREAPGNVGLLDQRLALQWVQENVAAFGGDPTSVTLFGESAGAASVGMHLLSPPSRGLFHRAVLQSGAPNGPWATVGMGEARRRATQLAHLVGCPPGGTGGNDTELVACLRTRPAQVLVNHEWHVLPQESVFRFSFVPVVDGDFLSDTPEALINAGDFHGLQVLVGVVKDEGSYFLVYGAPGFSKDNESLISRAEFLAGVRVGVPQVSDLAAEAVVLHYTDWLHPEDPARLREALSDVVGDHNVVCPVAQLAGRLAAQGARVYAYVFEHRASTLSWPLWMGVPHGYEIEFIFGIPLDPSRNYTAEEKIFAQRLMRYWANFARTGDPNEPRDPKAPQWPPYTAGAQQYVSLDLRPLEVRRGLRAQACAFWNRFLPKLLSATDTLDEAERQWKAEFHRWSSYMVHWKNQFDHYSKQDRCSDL

Compound	Potency	activity change, negative = inhibition
C=CCc1ccc(OC)cc1	inactive	–
C=CCN(CC=C)C(=O)C(Cl)Cl	inactive	–
CC(O)CCO (stereo not given)	inactive	–
C#CCOS(=O)OC1CCCCC1Oc1ccc(C(C)(C)C)cc1 (stereo not given)	inactive	–
CCCCCc1cc(O)cc(O)c1	–	-0.0287%
Oc1cc(Cl)ccc1Cl	inactive	–
NNC(=S)NN	inactive	–
Oc1ccc(-c2ccccc2)cc1	inactive	–
CCc1cccc(CC)c1N(COC)C(=O)CCl	inactive	–
Nn1cnnc1	inactive	–
CCC(C)c1ccc(O)cc1 (stereo not given)	inactive	–
CCCCCCCCOC(=O)c1ccccc1C(=O)OCCCCCCCC	inactive	–
Cc1cc(C)cc(C)c1	inactive	–
COc1ccc(C=O)cc1	inactive	–
CN(C)c1ccc(C(=O)c2ccc(N(C)C)cc2)cc1	inactive	–
Nc1ccc(Cl)c(Cl)c1	inactive	–
CCOC(=O)C(C)OC(=O)c1cc(Oc2ccc(C(F)(F)F)cc2Cl)ccc1[N+](=O)[O-] (stereo not given)	inactive	–
O=P(Oc1ccccc1)(Oc1ccccc1)Oc1ccccc1	7.06 µM (active) and 11.2 µM (active)	–
O=C(NC(=O)c1c(F)cccc1F)Nc1ccc(Cl)cc1	inactive	–
C1=Cc2cccc3cccc1c23	inactive	–

Compound	Potency	activity change, negative = inhibition
CCCCC(CC)COC(=O)Cl (stereo not given)	inactive	–
c1nc[nH]n1	inactive	–
C[C@]12CCC(=O)C(O)=C1CC[C@@H]1[C@@H]2CC[C@]2(C)C(=O)CC[C@@H]12	inactive	–
c1ccc(N=Nc2ccccc2)cc1	inactive	–
CC1(C)C(C=C(Cl)Cl)C1C(=O)OC(C#N)c1cccc(Oc2ccccc2)c1 (stereo not given)	inactive	–
C=CCc1ccc2c(c1)OCO2	inactive	–
c1ccc(NNc2ccccc2)cc1	inactive	–
Cc1ccc2c(c1N)C(=O)c1ccccc1C2=O	inactive	–
Nc1ccc(-c2ccccc2)cc1	inactive	–
CC(C)(OOC(C)(C)c1ccccc1)c1ccccc1	inactive	–
CCC(C)(C)c1ccc(O)cc1	inactive	–
CNC(=O)Oc1cccc2c1OC(C)(C)O2	1.65 µM (active) and 356 nM (active)	–
CCN(N=O)C(N)=O	inactive	–
CC(C)=CC1C(C(=O)OCc2coc(Cc3ccccc3)c2)C1(C)C (stereo not given)	inactive	–
Oc1cc(Cl)c(Cl)cc1Cl	inactive	–
Nc1cccnc1	inactive	–
CCCCNC(=O)n1c(NC(=O)OC)nc2ccccc21	inactive	–
Brc1ccc(Oc2cc(Br)c(Br)cc2Br)c(Br)c1	inactive	–
CCN(CC)C(=O)SCc1ccc(Cl)cc1	inactive	–
CNC(=O)N(C)c1nnc(C(C)(C)C)s1	inactive	–
